PubChem BioAssay AID1700 (The Scripps Research Institute Molecular Screening Center, 2009)
Out of some 290,000 compounds screened, about 670 (0.23%) were called active.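 The calls were made as follows: active = inhibition above a per-plate limit of that plate's mean compound inhibition plus 3 SD (cut at about 60% in these data); inactive = the rest.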 This excerpt belongs to a sample that is enriched for actives.

Assay: suppression of KLF5 promoter-driven luciferase – DLD-1 cells, luminescence, primary screen (AID 1700);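 also: 0% = DMSO wells and 100% = LY294002 at 200 µM; higher means less KLF5 promoter-driven luciferase light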
Conditions: DLD-1 KLF5 promoter-luciferase reporter, at 5 µM, active compounds read high

inhibition, active:
COc1ccc(/C=C(\C#N)c2c[nH]c3ccccc23)cc1 62.4%
CSc1nc(N(C)NC(=O)c2cccc(C)c2)c2ccccc2n1 83.5%
Cn1nccc1C(=O)NC1CCCc2c1cnn2-c1ccc(F)cc1F (configuration not stated) 64.7%
CCOc1ccccc1NC(=O)Cn1nnc(C(=O)NCc2cccs2)c1N 72.7%
Nc1ccc2nn(-c3ccc(Cl)cc3)nc2c1 97.7%
Oc1c(Cl)cc(Cl)c(Cl)c1Cc1c(O)c(Cl)cc(Cl)c1Cl 81%
Cc1ccc(NC(=S)Nc2ncccc2C)c(C)c1 79.6%
CCCCCCCCn1c2c(c(=N)c3c1CCC3)CCCC2 72.8%
O=c1cc(-c2ccccc2)[nH]c2cc(F)ccc12 73.5%
COc1ccccc1C1C2=C(COC2=O)Nc2cc3c(cc21)OCO3 (configuration not stated) 75.8%
Cc1ccc2[nH]c(=O)c(CN(CCCN(C)C)C(=O)Nc3cccc(Cl)c3)cc2c1 109%
CC(=O)c1ccc(Oc2cc(C)nc(-n3nc(C)cc3C)n2)cc1 61.9%
COc1cc(N=Cc2c(O)[nH]c3ccccc23)cc(OC)c1OC 66.8%
Oc1cccc(/C=N/Nc2ccc(Cl)nn2)c1O 84.3%
COc1cccc(/C=N/Nc2ncc(C(F)(F)F)cc2Cl)c1O 101%

inhibition, inactive:
COc1cc(/C=N/Nc2nn3cnnc3c3ccccc23)cc(OC)c1OC -22.6%
C=CCn1c(SCc2ccc(C(=O)NCCO)cc2)nc2ccccc2c1=O -13.8%
Cc1cc(Oc2ccc(Cl)cc2)nc(SCC(=O)c2ccccc2)n1 -18.8%
CCOc1ccccc1NC(=O)Cc1cccs1 4.44%
COc1ccc(C(=O)Nc2ccc(NC(=O)C(C)C)nc2)cc1 -35%
COc1ccc(S(=O)(=O)N(CC(=O)N/N=C/c2ccc(C(=O)O)cc2)Cc2ccccc2)cc1OC 5.79%
CCCCCNC(=O)C1c2ccccc2Oc2ccccc21 -20.8%
Cc1cccc(NC(=O)CSCC(=O)Nc2nnc(C3CC3)s2)c1 -22.8%
COC(=O)CNC(=O)c1ccccc1F -16.9%
COc1cccc(/C=N/Nc2cc(C)nc(-c3ccccc3O)n2)c1O -137%
O=C(CCNC(=O)C1CCN(S(=O)(=O)c2ccccc2)CC1)NC1CC1 -34.7%
CCn1c(SCC(=O)Nc2nccs2)nnc1-c1ccco1 -15.7%
CCC(=O)NC(Nc1nc2ccc(C)cc2s1)(C(=O)OC)C(F)(F)F (configuration not stated) 21.2%
Nc1ccc(-c2nnc(-c3ccccc3)o2)cc1 -131%
Cc1ccc(NC(=S)NCc2ccccc2Cl)c(C)c1 -3.59%
Cc1cc(=O)n2nc(N3CCC(C(=O)Nc4c(F)c(F)c(F)c(F)c4F)CC3)sc2n1 13.4%
Cc1ccc(CNC(=O)C2CCN(S(=O)(=O)c3ccc4nc5c(c(C(=O)O)c4c3)CC(C)CC5)CC2)cc1 (configuration not stated) -5.44%
Cc1ccn2c(=O)c(C(=O)NCCC3=CCCCC3)c(O)nc2c1 2.41%
O=C1CSc2ccc(S(=O)(=O)NCc3ccccc3)cc2N1 11.2%
CN(c1ccccc1)S(=O)(=O)c1ccc2[nH]c(=O)[nH]c2c1 -38.8%
COc1cccc(N(CC(=O)NC2CCCCCC2)S(=O)(=O)c2ccccc2)c1 -3.24%
O=C(NCc1cc(F)cc(C(F)(F)F)c1)C1CCC(=O)N(C2CCCC2)C1 (configuration not stated) 11.8%
CCNC(=O)CCc1nc(-c2ccc(C)cc2)no1 -43.2%
Cc1ccc(-c2cn3cc([N+](=O)[O-])ccc3n2)cc1 -2.85%
C/C(=N\Nc1nncc2ccccc12)c1ccc(Cl)c([N+](=O)[O-])c1 -127%
COCC(=O)N=Nc1c(O)[nH]c2ccccc12 6.53%
CC(=O)N1CC(=O)N(CC(=O)Nc2ccc(Br)cc2)C1=S -0.85%
Cn1cc(S(=O)(=O)Nc2ccc(Cl)cc2Cl)c(=O)n(C)c1=O -22.9%
Cc1ccc(C(=O)NC23CC4CC(CC(C4)C2)C3)c(Cl)c1 -45.4%
Cn1cc(C(=O)c2ccc(Cl)cc2Cl)cc1C(=O)NN -35.5%
COc1ccc(Cc2nnc(SCC(=O)Nc3ccc(C)c(C)c3)o2)cc1OC -24.5%
CCOC(=O)N1CCN(S(=O)(=O)c2ccc(-n3cnnn3)cc2)CC1 -18.3%
CN(c1cccc(NC(=O)c2ccc(CN3CCc4ccccc4C3)cc2)c1)S(C)(=O)=O -29.8%
CCCc1ccc(OCC(O)CN2CCN(CCO)CC2)cc1 (configuration not stated) 7.32%
Cc1nnc(N/N=C/c2ccccn2)[nH]c1=O 2.56%
CC/C(=N\NC(=O)c1c(C)nc2ccccn12)c1ccc(Cl)cc1 -19.6%
COC(=O)c1cccc(C(=O)N2CCCC(Nc3ccc4c(c3)OCCO4)C2)c1 (configuration not stated) -10.2%
NC(=O)c1ccc(Nc2ccc3nonc3c2[N+](=O)[O-])cc1 -33%
O=C(CCn1nnnc1CN1CCOCC1)N1CCC(c2ccccc2Cl)C1 (configuration not stated) -1.39%
COc1cc(/C=N/NC(=O)c2ccc(N3CCCC3=O)cc2)ccc1O -6.57%
Cc1ccc(/C=N/NC(=O)c2cc3ccccc3cc2O)o1 -47.3%
c1ccc(-n2nc3ccccc3n2)cc1 -2.18%
CC(C)CNS(=O)(=O)c1ccc(C(=O)Nc2ccc3c(c2)OCO3)cc1 -18.9%
O=C(N/N=C1\CCSC1)c1cc(Cl)ccc1O -24.9%
COc1cccc(-c2cc(C(=O)N3CCN(c4ccccc4OC)CC3)no2)c1 -15.2%
CCC(C(=O)NCc1cccnc1)n1nc(C)c2sc3ccccc3c2c1=O (configuration not stated) -24.5%
COc1cccc(-c2nc(CS(=O)CC(=O)NCc3ccc(F)cc3)c(C)o2)c1 (configuration not stated) -11.1%
Cc1ccc(S(=O)(=O)N(C)CC(=O)NCCc2c[nH]c3ccccc23)cc1 -25.4%
CC(C)CCn1c(=O)c2c(nc3n2CCCN3Cc2ccccc2)n(C)c1=O -4.63%
C=CCc1ccccc1OCC(=O)N/N=C/c1ccccc1OCC -10.7%
COc1ccc(NCCc2ccccn2)cc1 -36.1%
COc1ccc2[nH]cc(CCN3C(=O)c4ccc(C(=O)O)cc4C3=O)c2c1 -177%
O=C(Nc1ccccc1C(=O)NCC1CCCO1)c1ccccc1F (configuration not stated) -10.3%
NC(=O)CN1CCCC1c1ccc2c(c1)OCCO2 (configuration not stated) -21.8%
CCc1ccc(/C=N/NC(=O)c2nnn(-c3nonc3N)c2CN2CCc3ccccc32)cc1 9.12%
COc1ccc(-c2cc(=O)oc3cc(OCC(=O)N(C)C4CCS(=O)(=O)C4)ccc23)cc1 (configuration not stated) -4.99%
CCOC(=O)c1cnc(-n2nc(C)cc2C)nc1Nc1cccc(C(C)=O)c1 -11.5%
O=C(NCC1CCCO1)c1cc2c([nH]c3ccccc32)c(-c2ccc(F)cc2)n1 (configuration not stated) 12.1%
CC1CCC(NS(=O)(=O)c2ccc3c(c2)CC(=O)N3)CC1 (configuration not stated) 10.7%
CCC(=O)Nc1ccc2nn(-c3ccc(F)cc3)nc2c1 -97%
Cc1cc(N/N=C\c2ccc(Br)cc2)nc(-n2nc(C)cc2C)n1 3.64%
CCN(CC)N=Nc1cccc(NC(C)=O)c1 -51.2%
Clc1ccc(N/N=C/c2cccs2)nn1 -13.3%
CC(=O)NCC(=O)NC1CCCc2c1cnn2-c1ccccc1F (configuration not stated) -24.6%
COc1ccccc1N1CCC(N2CCN(CC(C)(C)C)C(CCO)C2)CC1 (configuration not stated) -23.1%
Cc1c(NC(=O)CSCc2ccccc2)cccc1C(=O)O -44.3%
N#Cc1ccc(C(=O)Nc2nc(-c3cccs3)c(C(=O)C(F)(F)F)s2)cc1 16.3%
CCc1ccccc1S(=O)(=O)Cc1ccc(C(=O)NCCc2ccccc2)o1 -41.4%
CCn1c(=S)sc2c(=O)n(CC(=O)Nc3cccc(Br)c3)c(C)nc21 -3.48%
CCCCC(C(=O)NC(C)(C)C)N(Cc1ccccc1)C(=O)c1snc(C(N)=O)c1N (configuration not stated) -18.5%
Cc1ccc(OC(=O)c2cncc(Br)c2)c(C)c1 -28.5%
CCOc1cc(/C=C2\C(=N)N3N=C(C)SC3=NC2=O)ccc1OCCOc1ccccc1 -24.1%
CCCCNC(=O)c1cn(CC)c2cc(N3CCN(C(=O)c4ccco4)CC3)c(F)cc2c1=O -2.76%
CCOC(=O)c1ccc(NC(=O)Cc2cccs2)cc1 -60.6%
Cc1cccc(NC(=O)C2CCN(C(=O)NC3CCCCC3)CC2)c1 -12.5%
Cc1ccc(C2CC(=O)NC(SCC(=O)OCc3ccccc3)=C2C#N)o1 (configuration not stated) 6.45%
Cc1ccc2nc(-c3ccc(Br)cc3)cn2c1 48.8%
Cc1ccc(O)c(NC(=O)c2cc(-c3ccco3)on2)c1 -124%
CSc1ccc(/C=N\NC(=O)COc2ccc(Cl)cc2Br)cc1 -9.23%
COc1cc(NC(=O)C2=C(C)OCCS2)c(Cl)cc1C(=O)NCCN1CCN(C)CC1 -25.5%
O=C(CN1CCC(O)(c2cccc(C(F)(F)F)c2)CC1)NCCc1ccccc1 -13%
COc1ccc(S(=O)(=O)n2nc(C)c(S(=O)(=O)N3CCOCC3)c2C)cc1 -33.4%
